Laboratory results from PubChem BioAssay (Tox21).
Where “and” joins values, the source holds several entries; their conditions need not be identical. Equal values may be shown once. Results filed as inconclusive are left out. Calls of active or inactive are those of the source. Unless noted, calls follow the shape of the dose curve; as a rule, active = well fitted curve in the direction sought with a large enough effect in the repeat runs; inconclusive = weak or mixed curves; inactive = no such curve, though single readings can be large; an effect the other way counts as inactive or inconclusive.

Key:
[1] = qHTS assay to identify small molecule antagonists of the glucocorticoid receptor (GR) signaling pathway - cell viability counter screen (AID 720693); also: nearly all actives have a fitted effect of over 55% in size; also: potency is read from the fitted curve at half-maximal effect
[2] = qHTS assay for identifying genotoxic compounds that show differential cytotoxicity against isogenic chicken DT40 cell lines with known DNA damage response pathways - wild type cell line (AID 743012); also: nearly all actives have a fitted effect of over 60% in size; also: potency is read from the fitted curve at half-maximal effect
Outline: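 Endpoint: CellTiter-Glo luminescence, 30 min RT. Cells: wild type DT40, 300/well. Exposure: compounds in DMSO, 40 h, 37 C/5% CO2, after ~0.5 h pre-incubation.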

[3] = qHTS assay for identifying genotoxic compounds that show differential cytotoxicity against isogenic chicken DT40 cell lines with known DNA damage response pathways - Rev3 mutant cell line (AID 743014); also: nearly all actives have a fitted effect of over 55% in size; also: potency is read from the fitted curve at half-maximal effect
[4] = qHTS assay for identifying genotoxic compounds that show differential cytotoxicity against isogenic chicken DT40 cell lines with known DNA damage response pathways - Rad54/Ku70 mutant cell line (AID 743015); also: nearly all actives have a fitted effect of over 60% in size; also: potency is read from the fitted curve at half-maximal effect
[5] = qHTS assay to identify small molecule antagonists of the androgen receptor (AR) signaling pathway - cell viability counter screen (AID 743033; also: nearly all actives have a fitted effect of over 45% in size; also: potency is read from the fitted curve at half-maximal effect)
[6] = qHTS assay to identify small molecule antagonists of the androgen receptor (AR) signaling pathway using the MDA cell line - cell viability counter screen (AID 743041; also: nearly all actives have a fitted effect of over 45% in size; also: potency is read from the fitted curve at half-maximal effect)
Outline: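 Viability read by CellTiter-Fluor fluorescence in the same wells as the antagonist screen, added after 15.5 h of a 16 h, 37C exposure. Human breast carcinoma MDA-kb2 AR-luc cells, compounds co-dosed with agonist R1881.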

[7] = qHTS assay to identify small molecule antagonists of the thyroid receptor (TR) signaling pathway - cell viability counter screen (AID 743064); also: nearly all actives have a fitted effect of over 50% in size; also: potency is read from the fitted curve at half-maximal effect
Outline: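 Plate GH3.TRE-Luc cells; incubate 4 h at 37 °C; add compound, then T3 to 1 nM final; incubate 23.5 h; add CellTiter-Fluor; incubate 30 min at 37 °C, 5% CO2; read fluorescence.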

[8] = qHTS assay to identify small molecule antagonists of the thyroid receptor (TR) signaling pathway (AID 743065); also: nearly all actives have a fitted effect of over 55% in size; also: potency is read from the fitted curve at half-maximal effect
Outline: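 Antagonism measured as loss of luciferase signal in GH3 cells stably carrying a TRE-luciferase reporter, co-treated with compound and T3 (1 nM final) for 23.5 h at 37 C. Viability was read in the same well by CellTiter-Fluor.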

[9] = tested on: thyroid hormone receptor (rat, GH3 cells); assay: qHTS assay to identify small molecule agonists of the thyroid receptor (TR) signaling pathway (AID 743066; calls by dose curve)
[10] = molecular target: Estrogen receptor (Homo sapiens) (UniProt P03372); assay: qHTS assay to identify small molecule antagonists of the estrogen receptor alpha (ER-alpha) signaling pathway (AID 743069; active = well fitted curve in the direction sought with a large enough effect in the signal ratio in the repeat runs, not every such curve was filed as active; the % refers to the signal ratio)
Chain of Estrogen receptor (Homo sapiens) (P03372 whole entry, looked up): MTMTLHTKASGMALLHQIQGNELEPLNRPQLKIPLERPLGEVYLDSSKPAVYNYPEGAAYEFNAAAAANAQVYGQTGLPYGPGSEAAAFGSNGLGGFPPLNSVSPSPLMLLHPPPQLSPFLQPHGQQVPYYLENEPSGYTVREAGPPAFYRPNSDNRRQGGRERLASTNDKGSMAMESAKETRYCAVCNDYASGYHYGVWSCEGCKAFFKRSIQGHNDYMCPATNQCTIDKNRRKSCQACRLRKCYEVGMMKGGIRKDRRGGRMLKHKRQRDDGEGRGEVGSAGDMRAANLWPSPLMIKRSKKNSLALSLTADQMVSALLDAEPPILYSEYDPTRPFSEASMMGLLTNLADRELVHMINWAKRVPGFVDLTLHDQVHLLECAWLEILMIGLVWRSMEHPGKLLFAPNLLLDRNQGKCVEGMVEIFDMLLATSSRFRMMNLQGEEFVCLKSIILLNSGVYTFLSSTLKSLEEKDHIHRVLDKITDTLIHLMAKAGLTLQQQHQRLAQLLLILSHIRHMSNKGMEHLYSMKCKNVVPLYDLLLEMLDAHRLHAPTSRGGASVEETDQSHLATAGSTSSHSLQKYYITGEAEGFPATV
Outline: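 Antagonist mode: compounds in DMSO were co-added with 17beta-estradiol to ER-alpha-bla HEK293 cells (2% charcoal-stripped serum) and left 18 h at 37C. Reporter inhibition was measured as FRET fluorescence after 2 h LiveBLAzer substrate at room temperature.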

[11] = qHTS assay to identify small molecule antagonists of the estrogen receptor alpha (ER-alpha) signaling pathway - cell viability counter screen (AID 743074; calls by dose curve;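 also: HEK293 cells carrying ER-alpha-UAS-bla reporter stimulated with 17beta-estradiol; nearly all actives have a fitted effect of over 45% in size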; also: potency is read from the fitted curve at half-maximal effect)
[12] = molecular target: Estrogen receptor (Homo sapiens) (UniProt P03372); assay: qHTS assay to identify small molecule agonists of the estrogen receptor alpha (ER-alpha) signaling pathway (AID 743075; calls by dose curve;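 also: HEK293 GripTite cells with ER-alpha and UAS-driven beta-lactamase reporter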)
[13] = molecular target: Estrogen receptor (Homo sapiens) (UniProt P03372); assay: qHTS assay to identify small molecule agonists of the estrogen receptor alpha (ER-alpha) signaling pathway using the BG1 cell line (AID 743079); conditions: BG1Luc4E2 cells, ERE-luciferase agonist, 22 h; activation: at 70.3 µM (top of the series); also: nearly all actives have a fitted effect of over 20% in size; also: potency is read from the fitted curve at half-maximal effect
[14] = qHTS assay to identify small molecule antagonists of the estrogen receptor alpha (ER-alpha) signaling pathway using the BG1 cell line (AID 743080; calls by dose curve;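 also: BG1 cells stimulated with 17beta-estradiol alongside compound; nearly all actives have a fitted effect of over 25% in size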)
Outline: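 Luminescence from a 4×ERE-luciferase reporter in BG1-Luc-4E2 cells served as read-out. Cells, pre-cultured 5 days in stripped-serum phenol-red-free medium, were exposed to compound with 17beta-estradiol co-stimulation for 21.5 h at 37 C.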

[15] = qHTS assay to identify small molecule antagonists of the estrogen receptor alpha (ER-alpha) signaling pathway using the BG1 cell line - cell viability counter screen (AID 743081);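 also: compound given together with 17beta-estradiol as the ER stimulus; nearly all actives have a fitted effect of over 45% in size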; also: potency is read from the fitted curve at half-maximal effect
Aromatase (Homo sapiens) = Aromatase (Homo sapiens) (UniProt P11511); assay: qHTS assay to identify aromatase inhibitors (AID 743083); also: nearly all actives have a fitted effect of over 55% in size; also: potency is read from the fitted curve at half-maximal effect
Chain of Aromatase (Homo sapiens) (P11511 whole entry, looked up): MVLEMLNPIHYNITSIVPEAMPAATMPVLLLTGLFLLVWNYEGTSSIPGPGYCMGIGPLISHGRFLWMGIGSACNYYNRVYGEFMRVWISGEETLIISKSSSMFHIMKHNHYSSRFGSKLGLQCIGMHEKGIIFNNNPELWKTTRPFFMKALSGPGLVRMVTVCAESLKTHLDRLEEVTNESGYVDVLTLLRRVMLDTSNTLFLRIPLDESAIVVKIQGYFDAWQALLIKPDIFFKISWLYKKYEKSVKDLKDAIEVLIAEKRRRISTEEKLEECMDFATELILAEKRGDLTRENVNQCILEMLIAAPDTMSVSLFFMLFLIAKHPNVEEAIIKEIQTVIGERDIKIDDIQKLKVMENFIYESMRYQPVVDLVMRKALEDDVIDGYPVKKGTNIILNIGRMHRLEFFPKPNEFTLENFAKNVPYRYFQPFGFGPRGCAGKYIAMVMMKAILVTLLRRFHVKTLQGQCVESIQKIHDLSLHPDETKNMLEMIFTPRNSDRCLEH

[16] = molecular target: Androgen receptor (Homo sapiens) (UniProt P10275); assay: qHTS assay to identify small molecule agonists of the androgen receptor (AR) signaling pathway using the MDA cell line (AID 743040; also: nearly all actives have a fitted effect of over 20% in size)
Chain of Androgen receptor (Homo sapiens) (P10275 whole entry, looked up): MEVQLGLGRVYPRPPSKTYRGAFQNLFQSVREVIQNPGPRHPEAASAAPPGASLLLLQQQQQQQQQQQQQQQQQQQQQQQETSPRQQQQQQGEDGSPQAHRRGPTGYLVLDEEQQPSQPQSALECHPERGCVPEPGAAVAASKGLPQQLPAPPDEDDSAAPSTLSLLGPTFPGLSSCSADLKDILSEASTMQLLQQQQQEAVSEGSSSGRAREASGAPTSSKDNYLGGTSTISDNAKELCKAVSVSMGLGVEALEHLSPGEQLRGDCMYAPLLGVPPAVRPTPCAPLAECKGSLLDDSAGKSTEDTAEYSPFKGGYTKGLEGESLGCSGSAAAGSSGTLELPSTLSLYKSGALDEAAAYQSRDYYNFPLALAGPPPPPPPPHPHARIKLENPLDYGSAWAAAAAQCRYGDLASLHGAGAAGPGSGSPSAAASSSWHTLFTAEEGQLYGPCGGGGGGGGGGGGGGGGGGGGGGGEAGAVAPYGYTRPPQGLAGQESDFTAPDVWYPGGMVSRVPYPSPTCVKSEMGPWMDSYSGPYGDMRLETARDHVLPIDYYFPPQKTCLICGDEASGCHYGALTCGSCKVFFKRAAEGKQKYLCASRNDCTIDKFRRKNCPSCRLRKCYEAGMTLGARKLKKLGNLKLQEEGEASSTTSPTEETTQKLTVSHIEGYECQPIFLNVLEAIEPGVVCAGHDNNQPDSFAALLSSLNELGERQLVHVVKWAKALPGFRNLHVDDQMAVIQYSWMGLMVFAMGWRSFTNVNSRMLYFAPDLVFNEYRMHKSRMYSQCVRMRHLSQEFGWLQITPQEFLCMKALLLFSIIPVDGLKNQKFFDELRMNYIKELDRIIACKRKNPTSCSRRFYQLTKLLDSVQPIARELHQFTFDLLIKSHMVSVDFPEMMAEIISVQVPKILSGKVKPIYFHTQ
Outline: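 Luciferase agonist assay: 16 h compound exposure at 37C without CO2 in MDA-kb2 AR-luc cells, whose MMTV promoter responds to both AR and GR. Luminescence measured after 30 min room-temperature incubation with ONE-Glo.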

[17] = molecular target: Androgen receptor (Homo sapiens) (UniProt P10275); assay: qHTS assay to identify small molecule antagonists of the androgen receptor (AR) signaling pathway using the MDA cell line (AID 743042; also: nearly all actives have a fitted effect of over 55% in size; also: potency is read from the fitted curve at half-maximal effect)
Outline: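 Antagonist mode: compounds plus R1881 agonist added to MDA-kb2 AR-luc cells, incubated 16 h at 37C. Luciferase reporter luminescence quantified, with multiplexed CellTiter-Fluor readout for cell viability.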

Measured: Potency

O=C(CO)[C@@H](O)[C@H](O)[C@@H](O)C(=O)O
not listed: [16] | [17]
inactive: all other assays above

CO/N=C(\C(=O)N[C@@H]1C(=O)N2C(C(=O)O)=CCS[C@H]12)c1csc(N)n1
not listed: [16] | [17]
inactive: all other assays above

CO[C@@H]1[C@@H](O[C@@H]2O[C@H](C)[C@@H](O[C@H]3C[C@@](C)(O)[C@@H](OC(=O)CC(C)C)[C@H](C)O3)[C@H](N(C)C)[C@H]2O)[C@@H](CC=O)C[C@@H](C)[C@@H](O)/C=C/C=C/C[C@@H](C)OC(=O)C[C@H]1O
active: [2] 2.66 µM and 3.76 µM | [3] 5.96 µM and 7.5 µM | [4] 6.68 µM and 9.44 µM | [13] 13.3 µM
not listed: [16] | [17]
inactive: all other assays above

CCC(C)(C)OC(=O)N[C@@H](Cc1c[nH]c2ccccc12)C(=O)N[C@@H](CCSC)C(=O)N[C@@H](CC(=O)O)C(=O)N[C@@H](Cc1ccccc1)C(N)=O
not listed: [15] | [16] | [17]
inactive: all other assays above

CN(C(=O)CO)c1c(I)c(C(=O)NCC(O)CO)c(I)c(C(=O)NCC(O)CO)c1I (configuration not stated)
not listed: [16] | [17]
inactive: all other assays above

CCCCCCOc1ccc(C(=N)N(CCCC)CCCC)c2ccccc12
inactive: [16]
active: [1] 13.4 µM | [2] 3.76 µM | [3] 5.31 µM | [4] 5.96 µM | [5] 15.1 µM | [6] 18.8 µM | [17] 16.8 µM | [7] 5.31 µM | [8] 5.31 µM | [11] 9.52 µM | [15] 33.5 µM | Aromatase (Homo sapiens) 13.3 µM

CC#CCC(C)[C@H](O)/C=C/[C@@H]1[C@H]2c3cccc(CCCC(=O)O)c3O[C@H]2C[C@H]1O (some centres not stated)
active: [13] 26.6 µM
not listed: [7] | [10] | [12] | [14]
inactive: all other assays above

CC(O)[C@@H]1NC(=O)[C@H](Cc2ccccc2)NC(=O)[C@H](C(C)O)NC(=O)[C@H](CCCCN)NC(=O)[C@H](Cc2c[nH]c3ccccc23)NC(=O)[C@H](Cc2ccccc2)NC(=O)[C@H](Cc2ccccc2)NC(=O)[C@H](CC(N)=O)NC(=O)[C@H](CCCCN)NC(=O)[C@@H](NC(=O)CNC(=O)[C@H](C)N)CSSC[C@@H](C(=O)O)NC(=O)[C@H](CO)NC1=O (some centres not stated)
not listed: [16] | [17]
inactive: all other assays above

COC(=O)CC[C@H](N)C(=O)O
not listed: [16] | [17]
inactive: all other assays above

CC(=O)N[C@@H]1C(O[C@H]2O[C@H](C(=O)O)C(O)[C@H](O)[C@H]2O)[C@H](O)[C@@H](CO)O[C@H]1O[C@@H]1C(C(=O)O)O[C@@H](O[C@H]2[C@H](O)[C@@H](CO)OC(O)[C@@H]2NC(C)=O)[C@H](O)[C@H]1O (some centres not stated)
not listed: [16] | [17]
inactive: all other assays above

CN=C1C=CC(=C(c2ccc(N(C)C)cc2)c2ccc(N(C)C)cc2)C=C1
active: [1] 7.56 µM | [2] 0.531 µM | [3] 1.06 µM | [4] 0.75 µM | [5] 0.535 µM | [17] 3.76 µM | [7] 3.35 µM | [8] 2.37 µM | [11] 9.52 µM | [15] 11.9 µM | Aromatase (Homo sapiens) 1.33 µM
inactive: [16]

NC(=O)OCC(O)COc1ccc(Cl)cc1 (configuration not stated)
not listed: [16] | [17]
inactive: all other assays above

CC(=O)Nc1c(I)c(C(=O)O)c(I)c(N(C)C(C)=O)c1I
not listed: [10] | [12] | [13] | [14] | [16] | [17]
inactive: all other assays above

CCCC(=O)O[C@]1(C(=O)COC(=O)CC)[C@@H](C)C[C@H]2[C@@H]3CCC4=CC(=O)C=C[C@]4(C)[C@@]3(F)[C@@H](O)C[C@@]21C
active: [2] 29.8 µM | [3] 29.8 µM | [4] 26.6 µM
not listed: [10] | [14] | [15] | [16] | [17]
inactive: all other assays above
